# Laboratory results from ChEMBL document CHEMBL3988442, “University of Dundee, Small-Polar-MMV Screening Library” (2021).
# Columns and labels:
# [1] = target: T1, Aspartate--tRNA(Asp/Asn) ligase (Mycobacterium tuberculosis (strain ATCC 25618 / H37Rv)) (UniProt P9WFW3); experiment: Assay for Asp RNA synthetase-1 from Mycobacterium tuberculosis; type: functional; design: scale not given: direction of the effect not stated beside the values; conditions: 30 µM; also: in the data most compounds retested in dose-response had high values
# T1 sequence (whole entry): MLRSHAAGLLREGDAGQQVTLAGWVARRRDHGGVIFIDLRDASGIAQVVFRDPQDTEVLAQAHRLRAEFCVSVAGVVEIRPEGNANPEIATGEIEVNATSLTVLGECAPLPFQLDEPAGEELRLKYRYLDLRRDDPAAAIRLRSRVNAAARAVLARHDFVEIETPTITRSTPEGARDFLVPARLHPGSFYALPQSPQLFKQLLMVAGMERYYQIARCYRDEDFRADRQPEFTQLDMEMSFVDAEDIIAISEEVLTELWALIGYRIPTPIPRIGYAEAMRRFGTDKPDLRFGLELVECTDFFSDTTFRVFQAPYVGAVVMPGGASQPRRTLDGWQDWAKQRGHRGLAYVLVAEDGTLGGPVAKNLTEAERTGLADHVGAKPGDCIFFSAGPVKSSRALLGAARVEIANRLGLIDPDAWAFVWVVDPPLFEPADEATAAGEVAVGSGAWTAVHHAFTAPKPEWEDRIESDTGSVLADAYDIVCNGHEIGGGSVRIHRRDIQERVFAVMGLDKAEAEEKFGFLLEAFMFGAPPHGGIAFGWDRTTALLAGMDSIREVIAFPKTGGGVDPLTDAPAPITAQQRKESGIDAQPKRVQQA
# [2] = target: Shiga toxin 2 (Escherichia coli O157:H7) (UniProt P09385+P09386); experiment: E. coli 0.157:H7 Shiga Toxin SOP - stx2 screening assay; type: functional; design: scale not given: direction of the effect not stated beside the values; conditions: 30 µM
SMILES,Percent Effect [1],Percent Effect [2]
O=C(NC1CC1)[C@@H]1CCO[C@@H]2CCN(C3CCOCC3)C[C@H]21,5.8%,-34.3%
CCn1cnnc1CNC(=O)NCC(c1cccs1)N1CCCC1 (stereo not given),-1.91%,-4.89%
CC[C@@]1(O)CCN(C(=O)c2ccc(-c3cccc(F)c3)cc2)C[C@H]1O,3.54%,5.77%
Cc1cnn(CCNCc2ccc(C#N)cc2F)c1,-3.18%,6.24%
CC(C)(C#N)C(=O)N1CCCC(c2cc(C(F)(F)F)[nH]n2)C1 (stereo not given),-1.34%,-11.7%
Cc1cnn(CC(C)NCc2csc(-c3ccsc3)n2)c1 (stereo not given),-7.44%,-28%
COCCNc1ccc(CNC(=O)Nc2cn[nH]c2)cc1,-0.4%,-2.17%
Cn1cnc2c1CCN(Cc1nc(Cc3ccccc3)no1)C2,-1.94%,15.1%
Cc1cnccc1CN1C[C@@H](O)[C@H](Oc2ccccc2)C1,0.283%,-4.47%
Cc1ncc2c(n1)CN(Cc1nnc(Cc3ccccc3)o1)CC2,0.379%,-26.9%
Cc1nn(C)c(N(C)C)c1CNCC(O)COc1ccccc1 (stereo not given),-5.92%,-12%
COc1ccc(C)cc1CN1CCCC1c1noc(C2CC2)n1 (stereo not given),-4.34%,-3.88%
CN(C)C(=O)COC1COC2(CCN(S(C)(=O)=O)CC2)C1 (stereo not given),-4.11%,-11.5%
O=S(=O)(C1CC1)N1CCC2(CC1)CC(Oc1cccnc1)CO2 (stereo not given),6.21%,-0.225%
OC1CCCN(Cc2c(-c3ccco3)[nH]c3ncccc23)C1 (stereo not given),-0.134%,6.33%
Cc1cnn(CC2CN(CC(=O)N3CCc4ccccc43)CCO2)c1 (stereo not given),-4.75%,-15.5%
CN1CCN(c2nc(O)c3c(-c4ccccn4)ccnc3n2)CC1,-3.26%,7.03%
CCCS(=O)(=O)NCC1CCOc2ccccc2C1 (stereo not given),0.416%,-40%
c1ccc(CN2CCc3ncnc(-c4ccsc4)c3CC2)nc1,0.199%,-6.45%
Cc1cc(-c2cnc(NC3CC3)nc2-c2ccc(C)o2)on1,-2.52%,0.454%
Cc1cc(C)n(CC2CCCN2C(=O)CCc2cscn2)n1 (stereo not given),-0.678%,17%
CCCNC(=O)CNc1ccc(C(=O)N2CCCCC2C)cc1C (stereo not given),3.79%,10.6%

SMILES,Percent Effect [1],Percent Effect [2]
CC(C)NC(=O)c1sccc1N(C)S(=O)(=O)c1ccc(Cl)cc1,4.25%,-18.9%
CNS(=O)(=O)c1ccc(C(=O)NCCNc2ncccn2)cc1,-1.6%,25.5%
CCOCC1CN(C)Cc2cnn(CC3CCCC3)c21 (stereo not given),-2.58%,-8.48%
CC(=O)NCC(=O)N1CCN(CC2CC2)c2ncccc2C1,-4.63%,-0.0207%
COc1ncnc2c1CCN(c1cc(C(F)(F)F)ncn1)CC2,3.67%,-1.32%
CCc1ccc(CN2CCC3(CC2)CC(N2CCN(C)CC2)CO3)cc1 (stereo not given),2.64%,1.21%
Cc1nc(C2CCCN(C(=O)c3scnc3C)C2)no1 (stereo not given),1.59%,5.86%
COCCCN1CCCN(C(C)C(=O)Nc2cccc(I)c2)CC1 (stereo not given),0.0704%,-31.1%
N#CC1(C(=O)Nc2ccc(OC(F)F)cc2)CCCC1,3.4%,-2.03%
Cc1cc(CN2CCN(C(c3ccccc3)c3ccccc3)CC2)no1,0.857%,10.7%
NC(=O)C1CCCN(Cc2c(-c3ccco3)[nH]c3ncccc23)C1 (stereo not given),10.6%,3.34%
Cc1noc([C@H]2C[C@@H]3CCN(CC4CC4)C[C@H]3O2)n1,6.95%,-8.04%
Cn1cc(CN2CCC3(CCCN3S(C)(=O)=O)CC2)cn1,5.38%,4.5%
CCc1cnc(CN(C)C2CCN(CCc3ccccn3)C2)o1 (stereo not given),0.0557%,-7.08%
CN(C)[C@@H]1CN(Cc2ccco2)C[C@@H]2CCCO[C@@H]21,-2%,6.7%
CC(C)(C)c1cn2nc(N3CCCC3Cn3cncn3)sc2n1 (stereo not given),-3.59%,-12.7%
CCc1ccc(CN2CCC3(CC2)NC(=O)CC3c2ccncc2)o1 (stereo not given),7.7%,-9.95%
CCN(C)c1ncnc2c1CCN(Cc1ccc(OC)cc1)CC2,7%,4.46%
Cc1ccc(CN2CC[C@H]3OCC[C@@H](c4nc(C)no4)[C@H]3C2)cc1,-5.18%,8.54%
Cc1cc(C)cc(N(C)S(=O)(=O)c2cc(C(=O)O)cs2)c1,2.79%,-3.14%
Cc1nc(C)n(CC2CN(Cc3cccc(C(N)=O)c3)CCO2)n1 (stereo not given),4.41%,-4.3%
c1ccc2sc(CN3CCOC(Cn4cncn4)C3)nc2c1 (stereo not given),-5.32%,14%

SMILES,Percent Effect [1],Percent Effect [2]
CC(O)CN1CCN(C(=O)c2ccc(Br)o2)CC1 (stereo not given),-2.21%,22.8%
Cc1ccc(C(=O)NS(=O)(=O)c2cccc3cnccc23)c(=O)[nH]1,1.11%,1.19%
O=C(Cc1ccc2c(c1)OCCO2)NC1CCCC1,-0.698%,3.29%
Cc1ccc(CN2CCOC3(COCCN(CCN(C)C)C3)C2)o1 (stereo not given),5.87%,-4.4%
CCc1nc(CN(CC(N)=O)C(C)C)cs1,0.799%,-3.84%
Cc1nn(CC(=O)N2CCN(c3ccccc3F)CC2)c(C)c1Cl,8.8%,-39.1%
Cn1nnc2c1CCN(Cc1nccs1)C2COCc1ccccc1 (stereo not given),2.63%,-58%
CC[C@@H]1N(Cc2ccsc2)CCC[C@]12CCC(=O)N2C,-1.82%,5.09%
CC(C)(C)n1ncc2c1CCCC2NCc1cccc2c1OCO2 (stereo not given),-0.568%,-1.18%
Cc1nc(CN2CCCC(NCc3ccsc3)C2)no1 (stereo not given),3.1%,-14.2%
Cc1cc(NCc2cc3n(n2)CCCN(S(C)(=O)=O)C3)ncn1,-7.29%,25.2%
OC(CNCCn1cccn1)c1ccc(F)c(F)c1 (stereo not given),-2.25%,-25.7%
Cc1ccccc1C(=O)N1CCC(n2nnc3cc(F)ccc32)CC1,-5.01%,-1.06%
Cn1ccnc1CN1CCN(Cc2ccccc2C#N)CC1,1.91%,7.78%
CN(CCn1nc2ccccn2c1=O)CC(=O)N1CCCC1,-1.5%,-5.38%
CN1CCN(c2ncc3c(=O)n(-c4cccc(F)c4)c(=O)[nH]c3n2)CC1,11.2%,-20.7%
Cc1cccc(OCCC(=O)N(C)CCC#N)c1C,0.839%,8.57%
O=C1C(NCc2nnc3n2CCCC3)CCN1c1ccccc1 (stereo not given),-1.97%,-28.4%
COCCn1cc(C(=O)N2CCCC2c2cccc(F)c2)ccc1=O (stereo not given),0.301%,-4.86%
COCCCN(C)Cc1nc2c(cnn2C)c(=O)[nH]1,-1.71%,-15.2%
Cc1nn(C)c(N(C)C)c1CNCC(O)COc1ccc(F)cc1 (stereo not given),-7.16%,8.48%
c1ccc(OCC2CC3(CCN(c4ncccn4)CC3)CO2)nc1 (stereo not given),4.62%,-0.916%

SMILES,Percent Effect [1],Percent Effect [2]
COc1c(CNC2CCCOc3ccccc32)c(C)nn1C (stereo not given),-2.86%,-2.26%
COCCN1CCCN(C(=O)NC(C)Cn2ccnc2)CC1 (stereo not given),-1.32%,-14.7%
Cc1ccsc1[C@@H]1CCN(C(=O)c2cc3ccccc3[nH]2)C[C@H]1O,-0.724%,-11.7%
O=C1CCC2(CCN(c3ncc(F)cn3)CC2)N1CCN1CCCC1,1.53%,-1.87%
CCC1(CC)Cc2ccccc2-c2nc(NCCO)[nH]c(=O)c21,6.5%,17.7%
COc1ccc(C2CC(=O)Nc3c2cnn3C2CCCC2)cc1 (stereo not given),-1.45%,10.9%
CCCc1noc(CN(C)C(=O)C2COc3ccccc3C2)n1 (stereo not given),1.75%,-22.5%
CC1CCN(c2ncc3c(n2)CN(c2ccccc2)C3=O)CC1,3.06%,-36.5%
O=C(NCCCn1cncn1)NCC(c1ccccc1)N1CCCC1 (stereo not given),0.0576%,-13%
CN(Cc1cn2c(n1)CN(CC1CC1)CC2)Cc1ccco1,3.75%,-1.46%
CCOc1ncccc1C(=O)NCCN(CC)C1CC1,0.335%,9.33%
CC(c1nc(C2CC2)no1)N1CCN(CCOCC(F)(F)F)CC1 (stereo not given),-1.02%,-10.3%
CCc1nccn1C1CCCN(C(=O)c2ccc3nncn3c2)C1 (stereo not given),-8.68%,7.36%
Cc1noc([C@H]2C[C@@H]3CCN(C(=O)N(C)C)C[C@H]3O2)n1,3.32%,-1.56%
Clc1ccccc1C1(c2ccnc(CC3CC3)n2)CCNCC1,-0.0892%,-10.7%
CN1CCCN(C(=O)NCc2csc(Br)c2)CC1,0.175%,14.5%
CC(=O)N1CCN(CC2CCOc3ccccc3C2)CC1 (stereo not given),1.75%,-26.3%
CC(C)NC(=O)C1CN(C(=O)Nc2ccccc2)CC12CCOCC2 (stereo not given),12.7%,-4.72%
CCC(=O)N(C)CC(=O)Nc1ccc(Br)cn1,-3.04%,-18.8%
